Laboratory results reported in ChEMBL document CHEMBL1961873, “Compounds: GSK PKIS; Assays: Nanosyn kinase panel” (2012).

Legend:
[1] = biological target: Sphingosine kinase 1 (Homo sapiens) (UniProt Q9NYA1); conditions: at 1 µM;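 also: mean SPHK1 inhibition value reported from the GSK PKIS kinase panel screen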
[2] = biological target: T1, Sphingosine kinase 2 (Homo sapiens) (UniProt Q9NRA0); conditions: at 0.1 µM
T1 sequence (whole entry): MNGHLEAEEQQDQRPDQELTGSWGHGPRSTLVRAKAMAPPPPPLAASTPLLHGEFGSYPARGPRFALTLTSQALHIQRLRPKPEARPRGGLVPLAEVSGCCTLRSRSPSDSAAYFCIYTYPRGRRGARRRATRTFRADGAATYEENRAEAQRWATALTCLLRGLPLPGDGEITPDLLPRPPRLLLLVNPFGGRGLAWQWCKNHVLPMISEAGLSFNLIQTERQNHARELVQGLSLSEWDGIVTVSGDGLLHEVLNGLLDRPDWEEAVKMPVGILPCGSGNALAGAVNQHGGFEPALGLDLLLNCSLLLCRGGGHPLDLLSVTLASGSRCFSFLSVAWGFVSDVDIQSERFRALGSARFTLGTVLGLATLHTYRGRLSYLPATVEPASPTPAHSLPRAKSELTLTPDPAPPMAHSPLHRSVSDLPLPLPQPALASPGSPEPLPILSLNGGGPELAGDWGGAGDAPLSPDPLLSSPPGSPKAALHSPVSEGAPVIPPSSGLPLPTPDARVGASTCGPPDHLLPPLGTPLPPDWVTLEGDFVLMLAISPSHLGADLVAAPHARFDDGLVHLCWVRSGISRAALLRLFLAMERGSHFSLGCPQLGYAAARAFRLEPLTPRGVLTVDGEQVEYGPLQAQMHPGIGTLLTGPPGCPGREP

[3] = biological target: T1, Sphingosine kinase 2 (Homo sapiens); conditions: at 1 µM
[4] = biological target: Casein kinase II subunit alpha (Homo sapiens) (UniProt P68400); conditions: at 0.1 µM
[5] = biological target: Casein kinase II subunit alpha (Homo sapiens) (UniProt P68400); conditions: at 1 µM
[6] = biological target: T2, Inhibitor of nuclear factor kappa-B kinase subunit alpha (Homo sapiens) (UniProt O15111); conditions: at 0.1 µM
T2 sequence (whole entry): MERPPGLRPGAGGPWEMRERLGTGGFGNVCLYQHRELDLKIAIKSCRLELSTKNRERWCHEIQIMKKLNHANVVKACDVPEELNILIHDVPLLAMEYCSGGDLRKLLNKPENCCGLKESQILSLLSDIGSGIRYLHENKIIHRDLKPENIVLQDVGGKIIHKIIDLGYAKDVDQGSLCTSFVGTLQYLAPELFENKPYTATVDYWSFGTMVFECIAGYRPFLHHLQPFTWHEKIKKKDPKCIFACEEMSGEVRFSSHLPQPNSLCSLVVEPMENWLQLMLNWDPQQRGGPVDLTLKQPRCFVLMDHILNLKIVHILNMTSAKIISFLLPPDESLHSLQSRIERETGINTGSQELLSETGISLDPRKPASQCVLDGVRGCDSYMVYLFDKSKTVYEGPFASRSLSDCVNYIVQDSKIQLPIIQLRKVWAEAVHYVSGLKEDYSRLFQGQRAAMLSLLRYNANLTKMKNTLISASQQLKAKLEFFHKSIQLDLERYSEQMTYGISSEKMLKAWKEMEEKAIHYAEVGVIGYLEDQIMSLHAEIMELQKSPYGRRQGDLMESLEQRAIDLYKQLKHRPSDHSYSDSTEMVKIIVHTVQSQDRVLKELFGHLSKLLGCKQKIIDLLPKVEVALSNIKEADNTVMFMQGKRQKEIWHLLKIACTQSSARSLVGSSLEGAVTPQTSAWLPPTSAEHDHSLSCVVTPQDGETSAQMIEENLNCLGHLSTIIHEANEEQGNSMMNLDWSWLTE

[7] = biological target: T2, Inhibitor of nuclear factor kappa-B kinase subunit alpha (Homo sapiens); conditions: at 1 µM
[8] = biological target: T3, Inhibitor of nuclear factor kappa-B kinase subunit beta (Homo sapiens) (UniProt O14920); conditions: at 0.1 µM
T3 sequence (whole entry): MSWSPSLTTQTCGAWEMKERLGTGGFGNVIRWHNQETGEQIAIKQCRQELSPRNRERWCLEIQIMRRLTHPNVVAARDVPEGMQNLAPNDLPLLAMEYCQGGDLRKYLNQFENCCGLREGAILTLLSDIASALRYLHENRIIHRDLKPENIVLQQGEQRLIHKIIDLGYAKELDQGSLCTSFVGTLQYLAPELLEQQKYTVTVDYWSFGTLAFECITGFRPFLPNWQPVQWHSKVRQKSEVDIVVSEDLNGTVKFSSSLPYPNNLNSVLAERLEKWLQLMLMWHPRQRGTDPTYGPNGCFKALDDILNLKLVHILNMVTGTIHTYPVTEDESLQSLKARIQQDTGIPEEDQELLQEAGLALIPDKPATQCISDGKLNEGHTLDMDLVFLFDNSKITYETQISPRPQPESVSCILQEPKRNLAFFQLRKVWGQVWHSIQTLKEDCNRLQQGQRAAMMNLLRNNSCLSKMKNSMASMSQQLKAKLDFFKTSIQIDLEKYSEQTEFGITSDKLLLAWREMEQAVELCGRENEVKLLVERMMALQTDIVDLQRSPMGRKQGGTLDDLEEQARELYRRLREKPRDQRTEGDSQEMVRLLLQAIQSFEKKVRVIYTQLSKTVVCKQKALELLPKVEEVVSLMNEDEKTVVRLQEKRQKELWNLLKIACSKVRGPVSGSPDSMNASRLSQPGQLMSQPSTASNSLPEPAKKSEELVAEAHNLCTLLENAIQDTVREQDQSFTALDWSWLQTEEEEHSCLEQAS

[9] = biological target: T3, Inhibitor of nuclear factor kappa-B kinase subunit beta (Homo sapiens); conditions: at 1 µM
[10] = biological target: T4, Inhibitor of nuclear factor kappa-B kinase subunit epsilon (Homo sapiens) (UniProt Q14164); conditions: at 0.1 µM
T4 sequence (whole entry): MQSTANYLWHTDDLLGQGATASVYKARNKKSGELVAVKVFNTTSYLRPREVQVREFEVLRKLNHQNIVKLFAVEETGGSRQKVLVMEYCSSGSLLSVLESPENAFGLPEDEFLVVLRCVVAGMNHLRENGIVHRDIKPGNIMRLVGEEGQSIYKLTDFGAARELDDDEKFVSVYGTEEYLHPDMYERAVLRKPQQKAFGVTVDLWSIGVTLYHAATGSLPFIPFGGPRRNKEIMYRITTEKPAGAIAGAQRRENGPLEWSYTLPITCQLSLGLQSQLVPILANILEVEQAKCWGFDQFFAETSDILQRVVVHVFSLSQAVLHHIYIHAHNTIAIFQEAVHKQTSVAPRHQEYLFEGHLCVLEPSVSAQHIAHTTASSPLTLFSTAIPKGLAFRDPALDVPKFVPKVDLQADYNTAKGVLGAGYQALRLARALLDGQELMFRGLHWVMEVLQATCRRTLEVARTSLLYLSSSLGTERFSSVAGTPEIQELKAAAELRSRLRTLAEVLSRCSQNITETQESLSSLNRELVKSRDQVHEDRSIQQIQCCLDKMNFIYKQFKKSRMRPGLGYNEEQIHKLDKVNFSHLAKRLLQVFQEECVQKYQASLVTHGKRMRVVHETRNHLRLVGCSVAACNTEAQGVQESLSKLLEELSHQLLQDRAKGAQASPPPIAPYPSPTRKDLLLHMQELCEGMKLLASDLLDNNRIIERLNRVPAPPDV

[11] = biological target: T4, Inhibitor of nuclear factor kappa-B kinase subunit epsilon (Homo sapiens); conditions: at 1 µM
[12] = biological target: T5, Serine/threonine-protein kinase Nek1 (Homo sapiens) (UniProt Q96PY6); conditions: at 0.1 µM
T5 sequence (whole entry): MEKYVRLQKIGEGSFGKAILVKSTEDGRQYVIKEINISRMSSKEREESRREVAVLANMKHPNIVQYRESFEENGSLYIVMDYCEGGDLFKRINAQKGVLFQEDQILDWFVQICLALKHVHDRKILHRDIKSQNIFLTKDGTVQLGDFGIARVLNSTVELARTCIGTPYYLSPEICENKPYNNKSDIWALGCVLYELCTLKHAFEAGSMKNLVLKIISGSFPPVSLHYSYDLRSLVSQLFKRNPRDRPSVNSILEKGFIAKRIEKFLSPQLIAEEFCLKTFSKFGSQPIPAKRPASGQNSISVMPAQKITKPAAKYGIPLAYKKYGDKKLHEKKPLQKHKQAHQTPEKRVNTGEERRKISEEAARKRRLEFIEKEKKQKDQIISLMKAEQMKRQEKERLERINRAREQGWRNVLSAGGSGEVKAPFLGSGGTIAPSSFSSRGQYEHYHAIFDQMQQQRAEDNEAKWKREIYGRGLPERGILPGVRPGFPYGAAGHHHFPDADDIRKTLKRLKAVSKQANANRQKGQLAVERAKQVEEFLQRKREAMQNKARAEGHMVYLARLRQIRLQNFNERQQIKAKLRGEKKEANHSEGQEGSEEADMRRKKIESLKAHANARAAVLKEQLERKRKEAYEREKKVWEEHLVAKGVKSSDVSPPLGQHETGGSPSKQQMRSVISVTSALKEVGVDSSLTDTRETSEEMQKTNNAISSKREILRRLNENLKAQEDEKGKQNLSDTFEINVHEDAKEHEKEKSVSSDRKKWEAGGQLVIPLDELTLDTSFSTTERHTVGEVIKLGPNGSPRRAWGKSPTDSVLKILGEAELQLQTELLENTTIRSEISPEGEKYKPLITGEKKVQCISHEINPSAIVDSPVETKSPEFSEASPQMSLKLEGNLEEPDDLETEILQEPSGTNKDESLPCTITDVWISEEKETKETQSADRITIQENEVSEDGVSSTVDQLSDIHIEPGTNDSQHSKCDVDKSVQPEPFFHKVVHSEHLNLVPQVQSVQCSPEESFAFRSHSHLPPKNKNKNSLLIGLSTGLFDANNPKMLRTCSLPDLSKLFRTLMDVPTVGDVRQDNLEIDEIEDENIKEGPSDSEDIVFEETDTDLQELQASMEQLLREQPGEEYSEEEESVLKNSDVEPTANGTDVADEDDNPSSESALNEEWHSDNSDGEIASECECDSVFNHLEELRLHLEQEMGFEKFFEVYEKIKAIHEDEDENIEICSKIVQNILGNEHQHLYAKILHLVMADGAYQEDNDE

[13] = biological target: T5, Serine/threonine-protein kinase Nek1 (Homo sapiens); conditions: at 1 µM
[14] = biological target: T6, Serine/threonine-protein kinase Nek2 (Homo sapiens) (UniProt P51955); conditions: at 0.1 µM
T6 sequence (whole entry): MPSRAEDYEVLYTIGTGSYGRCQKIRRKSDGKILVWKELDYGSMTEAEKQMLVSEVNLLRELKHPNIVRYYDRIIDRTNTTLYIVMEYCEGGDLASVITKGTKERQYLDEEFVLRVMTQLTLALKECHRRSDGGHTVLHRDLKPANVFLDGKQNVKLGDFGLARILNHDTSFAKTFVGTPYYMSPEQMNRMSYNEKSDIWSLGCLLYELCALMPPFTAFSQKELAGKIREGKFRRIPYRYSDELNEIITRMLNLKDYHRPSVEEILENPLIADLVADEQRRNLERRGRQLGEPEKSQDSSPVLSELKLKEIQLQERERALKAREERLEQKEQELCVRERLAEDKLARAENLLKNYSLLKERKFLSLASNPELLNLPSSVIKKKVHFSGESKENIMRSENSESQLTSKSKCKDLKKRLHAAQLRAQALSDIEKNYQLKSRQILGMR

[15] = biological target: T6, Serine/threonine-protein kinase Nek2 (Homo sapiens); conditions: at 1 µM
[16] = biological target: Serine/threonine-protein kinase Nek6 (Homo sapiens) (UniProt Q9HC98); conditions: at 0.1 µM
[17] = biological target: Serine/threonine-protein kinase Nek6 (Homo sapiens) (UniProt Q9HC98); conditions: at 1 µM
[18] = biological target: Serine/threonine-protein kinase Nek7 (Homo sapiens) (UniProt Q8TDX7); conditions: at 0.1 µM
[19] = biological target: Serine/threonine-protein kinase Nek7 (Homo sapiens) (UniProt Q8TDX7); conditions: at 1 µM
[20] = biological target: T7, Serine/threonine-protein kinase Nek9 (Homo sapiens) (UniProt Q8TD19); conditions: at 0.1 µM;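 also: reported value is the mean percent inhibition of NEK9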
T7 sequence (whole entry): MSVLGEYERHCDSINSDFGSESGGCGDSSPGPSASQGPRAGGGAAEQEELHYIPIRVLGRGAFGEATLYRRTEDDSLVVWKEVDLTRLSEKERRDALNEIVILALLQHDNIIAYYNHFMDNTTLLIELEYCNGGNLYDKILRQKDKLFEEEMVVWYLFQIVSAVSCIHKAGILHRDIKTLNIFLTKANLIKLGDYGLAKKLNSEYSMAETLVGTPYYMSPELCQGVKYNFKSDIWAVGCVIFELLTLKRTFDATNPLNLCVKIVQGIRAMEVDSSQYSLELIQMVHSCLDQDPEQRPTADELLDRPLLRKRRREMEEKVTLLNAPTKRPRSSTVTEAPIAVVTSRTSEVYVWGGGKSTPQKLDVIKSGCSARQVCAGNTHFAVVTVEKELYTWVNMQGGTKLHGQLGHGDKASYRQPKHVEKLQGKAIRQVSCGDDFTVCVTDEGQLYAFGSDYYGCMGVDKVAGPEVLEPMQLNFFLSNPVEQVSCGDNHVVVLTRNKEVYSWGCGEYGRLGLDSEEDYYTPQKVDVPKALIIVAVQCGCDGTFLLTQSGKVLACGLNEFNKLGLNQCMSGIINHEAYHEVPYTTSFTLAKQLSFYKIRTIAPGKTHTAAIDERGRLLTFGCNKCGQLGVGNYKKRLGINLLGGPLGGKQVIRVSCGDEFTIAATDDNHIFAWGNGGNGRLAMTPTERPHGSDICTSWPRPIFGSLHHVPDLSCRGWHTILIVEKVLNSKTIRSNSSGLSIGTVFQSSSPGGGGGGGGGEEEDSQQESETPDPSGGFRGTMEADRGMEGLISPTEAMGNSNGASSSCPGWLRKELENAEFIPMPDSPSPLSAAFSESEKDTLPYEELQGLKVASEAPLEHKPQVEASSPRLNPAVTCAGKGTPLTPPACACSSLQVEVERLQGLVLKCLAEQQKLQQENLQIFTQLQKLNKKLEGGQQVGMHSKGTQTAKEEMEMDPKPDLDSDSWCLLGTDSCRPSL

Sequence of Serine/threonine-protein kinase Nek7 (Homo sapiens) (Q8TDX7 whole entry, looked up): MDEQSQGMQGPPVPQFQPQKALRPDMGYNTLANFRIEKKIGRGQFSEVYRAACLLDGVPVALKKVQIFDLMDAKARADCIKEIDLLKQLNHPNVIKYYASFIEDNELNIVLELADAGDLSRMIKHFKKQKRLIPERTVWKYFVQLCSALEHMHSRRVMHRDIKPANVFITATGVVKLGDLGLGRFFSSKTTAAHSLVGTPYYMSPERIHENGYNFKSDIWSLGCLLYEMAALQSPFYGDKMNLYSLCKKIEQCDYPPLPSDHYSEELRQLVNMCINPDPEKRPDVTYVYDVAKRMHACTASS
Sequence of Serine/threonine-protein kinase Nek6 (Homo sapiens) (Q9HC98 whole entry): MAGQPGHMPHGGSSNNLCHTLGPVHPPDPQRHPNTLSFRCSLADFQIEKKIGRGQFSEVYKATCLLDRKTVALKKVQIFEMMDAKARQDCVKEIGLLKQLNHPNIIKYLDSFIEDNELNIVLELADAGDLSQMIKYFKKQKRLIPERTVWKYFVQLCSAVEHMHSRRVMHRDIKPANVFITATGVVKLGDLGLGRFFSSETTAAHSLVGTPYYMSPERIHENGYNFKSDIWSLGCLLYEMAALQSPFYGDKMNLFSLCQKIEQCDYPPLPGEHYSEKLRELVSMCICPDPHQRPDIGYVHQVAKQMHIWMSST
Sequence of Casein kinase II subunit alpha (Homo sapiens) (P68400 whole entry, looked up): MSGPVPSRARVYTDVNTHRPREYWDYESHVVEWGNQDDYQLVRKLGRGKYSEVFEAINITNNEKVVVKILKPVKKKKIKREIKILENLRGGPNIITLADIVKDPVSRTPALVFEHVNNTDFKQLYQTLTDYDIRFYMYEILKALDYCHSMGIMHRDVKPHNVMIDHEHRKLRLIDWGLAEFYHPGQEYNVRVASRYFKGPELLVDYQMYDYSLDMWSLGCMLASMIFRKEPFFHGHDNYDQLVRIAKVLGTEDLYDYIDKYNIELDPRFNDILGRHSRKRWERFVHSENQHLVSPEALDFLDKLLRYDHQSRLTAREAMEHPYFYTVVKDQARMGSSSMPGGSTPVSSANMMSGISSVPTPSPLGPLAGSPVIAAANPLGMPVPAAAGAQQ
Sequence of Sphingosine kinase 1 (Homo sapiens) (Q9NYA1 whole entry): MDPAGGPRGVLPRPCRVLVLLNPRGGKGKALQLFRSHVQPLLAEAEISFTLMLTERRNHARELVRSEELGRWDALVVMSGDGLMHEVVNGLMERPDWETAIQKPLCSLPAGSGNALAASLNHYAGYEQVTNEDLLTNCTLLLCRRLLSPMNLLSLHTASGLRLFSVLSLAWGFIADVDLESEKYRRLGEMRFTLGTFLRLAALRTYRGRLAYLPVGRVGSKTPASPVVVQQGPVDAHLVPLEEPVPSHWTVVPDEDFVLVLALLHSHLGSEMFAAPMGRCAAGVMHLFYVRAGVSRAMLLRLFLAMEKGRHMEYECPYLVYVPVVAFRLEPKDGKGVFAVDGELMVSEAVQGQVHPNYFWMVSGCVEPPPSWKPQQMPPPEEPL

Which results are given for `Nc1ncnc2occ(-c3ccc(NC(=O)Nc4cccc(C(F)(F)F)c4)cc3)c12`?
inhibition [1]: -6.26%; inhibition [2]: 0.27%; inhibition [3]: 1.95%; inhibition [4]: 7.18%; inhibition [5]: 4.76%; inhibition [6]: 6.44%; inhibition [7]: 11.1%; inhibition [8]: 6.2%; inhibition [9]: 7.53%; inhibition [10]: 8.03%; inhibition [11]: 9.66%; inhibition [12]: 7.14%; inhibition [13]: 41.9%; inhibition [14]: 6.56%; inhibition [15]: 7.21%; inhibition [16]: 2.78%; inhibition [17]: 1.33%; inhibition [18]: 2.42%; inhibition [19]: -0.46%; inhibition [20]: 5.7%
